Measured values: PubChem BioAssay (EPA / NIEHS)
Inconclusive results are not listed. The source holds several records for some structures; these can differ, active in one and inactive in another. Calls of active or inactive are those of the source. The calls were made as follows, unless noted: active = hit-call score of the fitted dose curve at least 0.9, where 1 is the maximum; inactive = score below 0.9.

Assays:
[1] = biological target: Nuclear respiratory factor 1 (Homo sapiens) (UniProt Q16656); assay: ATG_NRF1_CIS: Attagene CIS-FACTORIAL HepG2 Assay for human Nuclear Respiratory Factor 1 (NRF1) Orphan Gene (AID 2282987); settings: HepG2 NRF1 cis-element reporter, Attagene multiplex; actives raise or lower the signal
Nuclear respiratory factor 1 (Homo sapiens), sequence (Q16656 whole entry, looked up): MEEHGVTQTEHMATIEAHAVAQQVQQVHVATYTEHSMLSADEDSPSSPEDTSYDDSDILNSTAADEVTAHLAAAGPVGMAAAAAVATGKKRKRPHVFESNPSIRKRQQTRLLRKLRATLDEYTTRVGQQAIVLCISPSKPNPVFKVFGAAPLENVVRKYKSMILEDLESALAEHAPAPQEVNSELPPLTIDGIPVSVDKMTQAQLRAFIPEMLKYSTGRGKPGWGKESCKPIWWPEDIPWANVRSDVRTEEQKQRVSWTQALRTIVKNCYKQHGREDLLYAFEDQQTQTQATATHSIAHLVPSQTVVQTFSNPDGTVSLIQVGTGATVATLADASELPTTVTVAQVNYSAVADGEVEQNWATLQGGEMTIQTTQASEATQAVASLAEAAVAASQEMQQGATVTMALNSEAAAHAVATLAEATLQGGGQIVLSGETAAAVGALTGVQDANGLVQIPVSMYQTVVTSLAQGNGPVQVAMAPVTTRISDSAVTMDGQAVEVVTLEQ
Summary of the method: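 Endogenous NRF1-driven reporter transcription measured in transiently transfected human HepG2 liver cells. Readout: reporter mRNA by RT-PCR and capillary electrophoresis with fluorescence detection, 24 h post-dosing. Gain or loss of signal fitted relative to DMSO baseline.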

[2] = ATG_NFI_CIS: Attagene CIS-FACTORIAL HepG2 Assay for human Nuclear Factor I (NFI) (AID 2282989); settings: HepG2 cis-regulatory reporter, NFI response element transcription; actives raise or lower the signal
Summary of the method: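 Read-out: reporter mRNA via RT-PCR plus capillary electrophoresis with fluorescence detection. Transiently transfected HepG2 (endogenous TF activity on cis promoters), 24 h compound exposure; gain or loss of signal fitted against DMSO.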

[3] = biological target: Myc proto-oncogene protein (Homo sapiens) (UniProt P01106); assay: ATG_Myc_CIS: Attagene CIS-FACTORIAL HepG2 Assay for human Myelocytomatosis (Myc) Proto-Oncogene Transcription Factor (AID 2282990); settings: HepG2, Attagene cis-reporter transcription factor activity; actives raise or lower the signal
Myc proto-oncogene protein (Homo sapiens), sequence (P01106 whole entry, looked up, the tested form may be a part): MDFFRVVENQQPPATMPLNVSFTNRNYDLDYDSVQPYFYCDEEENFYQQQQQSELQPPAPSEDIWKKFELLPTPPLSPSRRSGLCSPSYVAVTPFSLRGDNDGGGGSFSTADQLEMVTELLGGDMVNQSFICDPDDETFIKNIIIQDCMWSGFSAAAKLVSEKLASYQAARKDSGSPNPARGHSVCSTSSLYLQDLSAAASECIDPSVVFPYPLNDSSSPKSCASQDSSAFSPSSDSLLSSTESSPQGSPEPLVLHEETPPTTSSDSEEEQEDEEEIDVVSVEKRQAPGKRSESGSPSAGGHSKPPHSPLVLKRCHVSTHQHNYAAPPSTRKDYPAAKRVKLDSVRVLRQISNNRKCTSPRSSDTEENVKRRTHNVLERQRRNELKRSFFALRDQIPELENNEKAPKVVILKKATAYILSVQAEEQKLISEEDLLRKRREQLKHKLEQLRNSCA
Summary of the method: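 After 24 h chemical treatment of HepG2 cells carrying multiplexed cis-regulated reporter constructs, reporter transcripts quantified by RT-PCR and capillary electrophoresis of fluorescent fragments. Gain or loss fitted against DMSO baseline.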

[4] = ATG_NRF2_ARE_CIS: Attagene CIS-FACTORIAL HepG2 Assay for human Nuclear Factor Erythroid 2 Related Factor 2 (NFR2) response to Antioxidant Response Elements (ARE) (AID 2282992); settings: HepG2 Attagene ARE/NRF2 reporter, transcription factor activity; actives raise or lower the signal
Summary of the method: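 HepG2 cells transiently transfected with multiplexed cis-element reporter constructs, 24 h after chemical dosing; reporter mRNA quantified by RT-PCR, fluorescent primer extension, HpaI digestion and capillary electrophoresis. Bidirectional fit relative to DMSO.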

[5] = ATG_Oct_MLP_CIS: Attagene CIS-FACTORIAL HepG2 Assay for human Octamer-Binding Transcription Factor (Oct) (AID 2282993); settings: HepG2 Attagene cis-factorial Oct reporter, mRNA; actives raise or lower the signal
Summary of the method: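 Read-out: reporter mRNA via RT-PCR plus capillary electrophoresis of 6-FAM-labelled fragments. Transiently transfected HepG2, 24 h exposure, endogenous TF activity on cis elements. Gain or loss of signal fitted relative to DMSO.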

[6] = biological target: Cellular tumor antigen p53 (Homo sapiens) (UniProt P04637); assay: ATG_p53_CIS: Attagene CIS-FACTORIAL HepG2 Assay for human p53 Transcription Factor (AID 2282994); settings: HepG2 p53 cis-element reporter, Attagene mRNA; actives raise or lower the signal
Cellular tumor antigen p53 (Homo sapiens), sequence (P04637 whole entry, looked up): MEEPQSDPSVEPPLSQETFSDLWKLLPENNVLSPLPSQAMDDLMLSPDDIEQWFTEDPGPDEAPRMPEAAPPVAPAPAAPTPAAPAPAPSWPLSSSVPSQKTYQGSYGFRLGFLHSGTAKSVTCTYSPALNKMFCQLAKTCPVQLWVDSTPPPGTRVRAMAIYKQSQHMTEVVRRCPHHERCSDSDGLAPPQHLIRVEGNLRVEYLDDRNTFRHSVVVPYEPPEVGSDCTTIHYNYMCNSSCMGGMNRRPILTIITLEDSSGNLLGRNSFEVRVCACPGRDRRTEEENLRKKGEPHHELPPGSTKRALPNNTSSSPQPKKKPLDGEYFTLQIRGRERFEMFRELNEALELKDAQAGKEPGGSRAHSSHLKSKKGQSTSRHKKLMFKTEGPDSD
Summary of the method: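 HepG2 cells transiently transfected with cis-regulated multiple reporter transcription units, dosed 24 h. Reporter mRNA measured by RT-PCR, 6-FAM primer extension, HpaI digestion and capillary electrophoresis; bidirectional fit relative to DMSO.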

[7] = biological target: human Peroxisome Proliferator-activated Receptor delta (PPARd), PPARD (gene 5467) (UniProt Q03181); assay: ATG_PPARd_TRANS: Attagene TRANS-FACTORIAL HepG2 Assay for human Peroxisome Proliferator-activated Receptor delta (PPARd) (AID 2283002; active = hit-call score of the fitted dose curve at least 0.9, where 1 is the maximum)
human Peroxisome Proliferator-activated Receptor delta (PPARd), PPARD (gene 5467), sequence (Q03181 whole entry, looked up, the tested form may be a part): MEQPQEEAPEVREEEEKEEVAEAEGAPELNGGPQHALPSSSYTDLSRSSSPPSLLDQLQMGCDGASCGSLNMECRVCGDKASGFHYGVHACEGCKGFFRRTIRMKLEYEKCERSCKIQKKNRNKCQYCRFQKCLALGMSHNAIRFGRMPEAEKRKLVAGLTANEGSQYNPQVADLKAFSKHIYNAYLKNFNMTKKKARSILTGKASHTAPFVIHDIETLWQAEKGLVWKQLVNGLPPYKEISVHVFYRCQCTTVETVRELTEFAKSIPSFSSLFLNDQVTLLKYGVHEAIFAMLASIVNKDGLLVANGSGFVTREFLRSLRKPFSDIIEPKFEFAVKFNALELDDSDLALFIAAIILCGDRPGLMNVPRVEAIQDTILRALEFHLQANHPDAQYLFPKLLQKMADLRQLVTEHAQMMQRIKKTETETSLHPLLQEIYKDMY
Summary of the method: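 Read-out is induced reporter mRNA, quantified by RT-PCR with fluorescent labelling and capillary electrophoresis after 24 h dosing. Cells are HepG2 transiently carrying multiple GAL4-UAS reporter units driven by exogenous NR-GAL4 chimeras; DMSO serves as baseline.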

[8] = biological target: Peroxisome proliferator-activated receptor gamma (Homo sapiens) (UniProt P37231); assay: ATG_PPARg_TRANS: Attagene TRANS-FACTORIAL HepG2 Assay for human Peroxisome Proliferator-activated Receptor-gamma (PPARg) (AID 2283007; active = hit-call score of the fitted dose curve at least 0.9, where 1 is the maximum)
Peroxisome proliferator-activated receptor gamma (Homo sapiens), sequence (P37231 whole entry, looked up, the tested form may be a part): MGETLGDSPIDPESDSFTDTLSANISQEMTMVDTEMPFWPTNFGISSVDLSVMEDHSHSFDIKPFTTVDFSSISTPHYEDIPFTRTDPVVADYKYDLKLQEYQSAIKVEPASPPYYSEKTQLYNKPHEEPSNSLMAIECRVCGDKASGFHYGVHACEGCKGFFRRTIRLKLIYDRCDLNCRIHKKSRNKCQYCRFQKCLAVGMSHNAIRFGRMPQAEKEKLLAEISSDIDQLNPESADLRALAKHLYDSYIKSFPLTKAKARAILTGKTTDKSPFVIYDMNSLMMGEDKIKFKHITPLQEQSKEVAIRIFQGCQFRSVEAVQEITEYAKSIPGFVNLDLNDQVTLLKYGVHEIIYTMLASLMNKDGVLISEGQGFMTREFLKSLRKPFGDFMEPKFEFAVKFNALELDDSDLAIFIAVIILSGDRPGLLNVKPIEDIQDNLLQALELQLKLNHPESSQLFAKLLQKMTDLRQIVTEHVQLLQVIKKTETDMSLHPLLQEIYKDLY
Summary of the method: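 Read-out: reporter mRNA induction, detected by fluorescence after RT-PCR and capillary electrophoresis. Transiently transfected human HepG2 liver cells carrying a chimeric NR-Gal4 construct were dosed for 24 h; activity was fitted upward relative to DMSO.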

[9] = biological target: Nuclear receptor subfamily 1 group I member 2 (Homo sapiens) (UniProt O75469); assay: ATG_PXR_TRANS: Attagene TRANS-FACTORIAL HepG2 Assay for human Pregnane X Receptor (PXR) (AID 2283008; active = hit-call score of the fitted dose curve at least 0.9, where 1 is the maximum)
Nuclear receptor subfamily 1 group I member 2 (Homo sapiens), sequence (O75469 whole entry, looked up, the tested form may be a part): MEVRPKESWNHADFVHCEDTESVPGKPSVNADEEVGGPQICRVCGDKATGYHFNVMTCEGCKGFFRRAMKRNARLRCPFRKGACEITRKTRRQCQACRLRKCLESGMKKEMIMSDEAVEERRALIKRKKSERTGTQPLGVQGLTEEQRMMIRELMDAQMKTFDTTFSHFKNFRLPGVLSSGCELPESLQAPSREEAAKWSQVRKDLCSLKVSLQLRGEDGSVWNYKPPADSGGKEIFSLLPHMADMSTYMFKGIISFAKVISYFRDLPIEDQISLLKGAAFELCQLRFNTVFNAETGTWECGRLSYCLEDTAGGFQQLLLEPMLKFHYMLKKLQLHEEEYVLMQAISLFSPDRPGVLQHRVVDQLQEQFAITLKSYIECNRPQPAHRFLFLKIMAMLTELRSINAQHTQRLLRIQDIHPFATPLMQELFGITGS
Summary of the method: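 HepG2 cells transiently transfected with GAL4-UAS reporter units and PXR-Gal4 chimera, exposed 24 h. Reporter mRNA quantified by RT-PCR, fluorescent labelling, HpaI digestion and capillary electrophoresis; gain of signal vs DMSO.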

[10] = biological target: human Peroxisome Proliferator-activated Receptor alpha (PPARa), PPARA (gene 5465) (UniProt Q07869); assay: ATG_PPARa_TRANS: Attagene TRANS-FACTORIAL HepG2 Assay for human Peroxisome Proliferator-activated Receptor alpha (PPARa) (AID 2283001; active = hit-call score of the fitted dose curve at least 0.9, where 1 is the maximum;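 as to AC50: potency for gain of reporter signal over DMSO so agonist or activator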)
human Peroxisome Proliferator-activated Receptor alpha (PPARa), PPARA (gene 5465), sequence (Q07869 whole entry, looked up, the tested form may be a part): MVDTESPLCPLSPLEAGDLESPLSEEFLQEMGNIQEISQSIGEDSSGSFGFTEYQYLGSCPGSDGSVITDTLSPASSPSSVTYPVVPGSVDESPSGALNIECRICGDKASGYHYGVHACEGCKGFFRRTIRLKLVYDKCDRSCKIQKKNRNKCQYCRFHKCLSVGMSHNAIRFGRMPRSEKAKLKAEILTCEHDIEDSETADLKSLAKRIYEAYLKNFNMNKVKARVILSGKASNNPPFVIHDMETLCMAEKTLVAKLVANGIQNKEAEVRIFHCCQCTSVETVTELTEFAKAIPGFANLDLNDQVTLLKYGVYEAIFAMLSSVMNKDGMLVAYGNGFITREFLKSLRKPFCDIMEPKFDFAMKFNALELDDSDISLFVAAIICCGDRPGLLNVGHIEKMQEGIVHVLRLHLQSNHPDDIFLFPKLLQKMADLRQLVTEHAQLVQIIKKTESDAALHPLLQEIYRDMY
Summary of the method: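 Reporter transcripts from GAL4-UAS units in transfected HepG2 were quantified 24 h after dosing. Detection used reverse transcription, PCR, fluorescent primer extension and capillary electrophoresis, with DMSO as baseline.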

[11] = biological target: human Retinoic Acid Receptor gamma (RARg), RARG (gene 5916) (UniProt P13631); assay: ATG_RARg_TRANS: Attagene TRANS-FACTORIAL HepG2 Assay for human Retinoic Acid Receptor gamma (RARg) (AID 2283009; active = hit-call score of the fitted dose curve at least 0.9, where 1 is the maximum)
human Retinoic Acid Receptor gamma (RARg), RARG (gene 5916), sequence (P13631 whole entry, looked up, the tested form may be a part): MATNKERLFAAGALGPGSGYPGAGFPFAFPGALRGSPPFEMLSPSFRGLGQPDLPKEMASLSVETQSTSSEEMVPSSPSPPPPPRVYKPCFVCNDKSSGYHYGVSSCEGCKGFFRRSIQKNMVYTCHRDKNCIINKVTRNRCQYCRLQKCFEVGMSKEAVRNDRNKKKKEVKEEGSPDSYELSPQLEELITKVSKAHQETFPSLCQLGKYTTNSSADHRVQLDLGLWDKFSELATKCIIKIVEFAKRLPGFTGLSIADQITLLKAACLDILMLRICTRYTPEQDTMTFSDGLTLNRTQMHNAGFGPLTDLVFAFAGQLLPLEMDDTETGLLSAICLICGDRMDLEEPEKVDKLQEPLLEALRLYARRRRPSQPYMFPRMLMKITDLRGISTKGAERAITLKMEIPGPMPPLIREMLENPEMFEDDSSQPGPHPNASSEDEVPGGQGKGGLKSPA
Summary of the method: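 HepG2 cells transiently transfected with multiplexed reporter units expressing chimeric RARg-GAL4 and GAL4-UAS-driven reporters; 24 h compound exposure. Reporter mRNA quantified by RT-PCR with fluorescent labelling and capillary electrophoresis; gain-of-signal fitted relative to DMSO baseline.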

[12] = ATG_NF_kB_CIS: Attagene CIS-FACTORIAL HepG2 Assay for human Nuclear Factor Kappa B (NF-kB) (AID 2282991); settings: HepG2 Attagene cis-factorial NF-kB reporter mRNA; actives raise or lower the signal
Summary of the method: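 Read-out: reporter transcript levels quantified by RT-PCR plus capillary electrophoresis of 6-FAM-labelled, HpaI-cut fragments. Transfected HepG2 cells, 24 h compound exposure, endogenous NF-kB-driven cis element; gain or loss scored versus DMSO.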

[13] = biological target: human Retinoic Acid Receptor beta (RARb), RARB (gene 5915) (UniProt P10826); assay: ATG_RARb_TRANS: Attagene TRANS-FACTORIAL HepG2 Assay for human Retinoic Acid Receptor beta (AID 2283004; active = hit-call score of the fitted dose curve at least 0.9, where 1 is the maximum)
human Retinoic Acid Receptor beta (RARb), RARB (gene 5915), sequence (P10826 whole entry, looked up): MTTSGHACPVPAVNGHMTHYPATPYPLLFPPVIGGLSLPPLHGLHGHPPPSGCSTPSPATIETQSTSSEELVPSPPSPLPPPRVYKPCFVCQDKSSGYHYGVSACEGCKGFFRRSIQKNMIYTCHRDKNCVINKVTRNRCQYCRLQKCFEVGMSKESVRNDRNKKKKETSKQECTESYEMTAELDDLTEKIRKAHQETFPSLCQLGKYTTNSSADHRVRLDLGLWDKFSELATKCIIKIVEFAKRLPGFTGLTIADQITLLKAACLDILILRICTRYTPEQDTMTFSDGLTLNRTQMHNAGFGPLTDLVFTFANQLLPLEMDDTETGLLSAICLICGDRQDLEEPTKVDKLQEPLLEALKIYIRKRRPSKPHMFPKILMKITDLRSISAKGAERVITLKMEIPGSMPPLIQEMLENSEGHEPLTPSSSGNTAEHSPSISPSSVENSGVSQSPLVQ
Summary of the method: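 Transient transfection of HepG2 with multiple reporter units → chemical dosing, 24 h → total RNA isolation → RT with oligo(dT) → reporter-specific PCR, 6-FAM primer extension, HpaI digest → capillary electrophoresis. Positive direction vs DMSO control.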

[14] = biological target: Retinoic acid receptor alpha (Homo sapiens) (UniProt P10276); assay: ATG_RARa_TRANS: Attagene TRANS-FACTORIAL HepG2 Assay for human Retinoic Acid Receptor alpha (RARa) (AID 2283005; active = hit-call score of the fitted dose curve at least 0.9, where 1 is the maximum)
Retinoic acid receptor alpha (Homo sapiens), sequence (P10276 whole entry, looked up, the tested form may be a part): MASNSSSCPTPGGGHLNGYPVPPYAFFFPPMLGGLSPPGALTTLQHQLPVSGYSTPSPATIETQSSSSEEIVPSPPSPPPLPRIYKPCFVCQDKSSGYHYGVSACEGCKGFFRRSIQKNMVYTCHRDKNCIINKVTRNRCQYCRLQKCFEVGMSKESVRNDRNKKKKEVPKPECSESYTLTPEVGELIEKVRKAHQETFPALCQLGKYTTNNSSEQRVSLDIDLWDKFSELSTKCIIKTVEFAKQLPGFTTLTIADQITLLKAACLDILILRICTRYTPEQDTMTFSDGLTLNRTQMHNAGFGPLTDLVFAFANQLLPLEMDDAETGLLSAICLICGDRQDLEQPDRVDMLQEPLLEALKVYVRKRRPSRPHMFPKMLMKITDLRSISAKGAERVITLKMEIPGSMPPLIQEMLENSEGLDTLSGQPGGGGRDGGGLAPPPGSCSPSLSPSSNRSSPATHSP
Summary of the method: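 Reporter transcripts, measured by RT-PCR with fluorescent labeling and capillary electrophoresis after 24 h dosing, reflect activity of an exogenous human RARa–GAL4 fusion in transiently transfected HepG2. Fitted for increase relative to DMSO.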

[15] = BSK_3C_TissueFactor: BioMAP Diversity Plus: 3C Assay for Tissue Factor Biomarker Activity (AID 2282997); settings: BioMAP 3C HUVEC, tissue factor biomarker readout; actives raise or lower the signal
Summary of the method: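 ELISA read-out of Tissue Factor levels on human umbilical vein endothelium collected 24 h after chemical dosing. Gain or loss of signal was fitted relative to DMSO.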

[16] = BSK_3C_uPAR: BioMAP Diversity Plus: 3C Assay for Urokinase-type plasminogen activator receptor (uPAR) Biomarker Activity (AID 2282998); settings: BioMAP 3C HUVEC, uPAR biomarker ELISA; actives raise or lower the signal
Summary of the method: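 HUVEC primary cells; 24 h post-dose; uPAR by ELISA; gain or loss of signal fitted bidirectionally vs DMSO baseline.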

[17] = BSK_3C_VCAM1: BioMAP Diversity Plus: 3C Assay for Vascular cell adhesion molecule 1 (VCAM1) Biomarker Activity (AID 2282999); settings: BioMAP 3C HUVEC, VCAM1 ELISA, cytokine-stimulated; actives raise or lower the signal
Summary of the method: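 Endothelial cells from human umbilical vein are treated with test chemical. At 24 h, VCAM-1 is measured by ELISA, and responses in either direction are fitted relative to DMSO.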

[18] = BSK_4H_Eotaxin3: BioMAP Diversity Plus: 4H Assay for Eotaxin 3 Biomarker Activity (AID 2283000); settings: primary human endothelial cells (HUVEC); actives raise or lower the signal;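 also: CCL26 protein level quantified by ELISA in parallel with SRB cytotoxicity check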
Summary of the method: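 Chemicals were added to human umbilical vein endothelium cultures, and Eotaxin-3 was quantified by ELISA at 24 h. Values were derived by bidirectional fitting with DMSO serving as negative control and activity baseline.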

[19] = BSK_3C_Proliferation: Cell Proliferation Assessment in the BioMAP Diversity Plus: 3C Assay (AID 2283006); settings: primary human endothelial cells (HUVEC);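 as to AC50: potency may reflect either rise or fall in cell number versus DMSO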
Summary of the method: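 Human umbilical vein endothelial cells were grown sub-confluent and exposed to chemical for 48 h, then fixed with 10% TCA and stained with 0.1% sulforhodamine B; absorbance at 560 nm gave relative cell number, fitted bidirectionally against DMSO baseline.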

Measured: AC50

CCCCC/C=C\C/C=C\CCCCCCCC(=O)O
inactive: [1] | [3] | [5] | [6] | [7] | [9]
active: [2] 163 µM | [4] 51.6 µM | [8] 11.9 µM

N#CC1(N)CCCCC1
inactive: [1] | [2] | [3] | [4] | [5] | [6] | [10] | [8] | [11]

CCOC(=O)CC(=O)c1ccccc1
inactive: [1] | [2] | [3] | [12] | [4] | [5] | [7] | [8] | [9]

CN(C)c1ccc2nc3ccc(=[N+](C)C)cc-3sc2c1
active: [1] 15 µM | [4] 2.2 µM | [9] 10.3 µM
inactive: [2] | [3] | [5] | [6] | [10] | [13] | [14] | [11]

COc1cc(C)ccc1O
inactive: [1] | [2] | [3] | [5] | [6] | [7] | [14] | [8] | [9]
active: [4] 17.4 µM

C=CCCCCCCCCO
inactive: [1] | [2] | [3] | [4] | [5] | [6] | [10] | [7] | [8] | [9]

O=C(OCc1ccccc1)c1ccc(O)cc1
active: [4] 64.4 µM | [5] 125 µM | [8] 49.9 µM | [9] 63.2 µM
inactive: [1] | [2] | [3] | [6] | [10]

Nc1cccc(N)n1
inactive: [1] | [2] | [3] | [4] | [5] | [15] | [16] | [17] | [18] | [10] | [7] | [13] | [19] | [9]

C=C(C)C1CC=C(C)CC1 (configuration not stated)
inactive: [1] | [2] | [3] | [4] | [5] | [6] | [10] | [9] | [11]

CC(C)c1cc(C(C)C)cc(C(C)C)c1
active: [1] 174 µM | [2] 151 µM | [3] 161 µM | [4] 66.3 µM | [9] 26.9 µM
inactive: [5] | [6] | [7] | [14]

O=C(Oc1ccccc1)c1ccccc1C(=O)Oc1ccccc1
active: [4] 30.7 µM | [8] 47.6 µM
inactive: [1] | [2] | [3] | [5] | [6] | [15] | [16] | [17] | [18] | [7] | [19] | [9]

C=C[Si](OCCOC)(OCCOC)OCCOC
inactive: [1] | [2] | [3] | [4] | [5] | [6] | [10] | [13] | [9]

CC(=O)OCCc1ccccc1
inactive: [1] | [2] | [3] | [4] | [5] | [6] | [10] | [7] | [13]

O=C(O)CCCC(=O)O
inactive: [1] | [2] | [3] | [4] | [5] | [6] | [7] | [8] | [9]

C=CCNCC=C
inactive: [1] | [2] | [3] | [4] | [5] | [6] | [13] | [9]

COc1cc(O)c(C(=O)c2ccccc2)cc1S(=O)(=O)O
inactive: [1] | [2] | [3] | [12] | [4] | [5] | [7] | [8] | [9]

COC(=O)c1ccccc1C
inactive: [1] | [2] | [3] | [4] | [5] | [6] | [10] | [7] | [8]

CCCCC(CC)COS(=O)(=O)O (configuration not stated)
inactive: [1] | [2] | [3] | [12] | [4] | [5] | [7] | [9]

CCCCC(=O)O
inactive: [1] | [2] | [3] | [4] | [5] | [6] | [13] | [14] | [11]

CC12CCC(CC1)C(C)(C)O2
inactive: [1] | [2] | [3] | [4] | [5] | [6] | [7] | [13]

O=C(O)C1CCC(C(=O)O)CC1 (configuration not stated)
inactive: [1] | [2] | [3] | [4] | [5] | [6]

CCCCCCCCCCCC(=O)N(C)CC(=O)O
active: [4] 97.5 µM | [10] 7.45 µM | [7] 35.2 µM | [19] 15.2 µM
inactive: [1] | [2] | [3] | [5] | [15] | [16] | [17] | [18] | [14] | [19] | [9]

CCCCNS(=O)(=O)c1ccc(C)cc1
inactive: [1] | [2] | [3] | [4] | [5] | [6] | [7] | [9]

CCCCCCCC(=O)OCC(COC(=O)CCCCCCC)OC(=O)CCCCCCC
inactive: [1] | [2] | [3] | [4] | [5] | [6] | [8]
